Screening data deposited in PubChem by several laboratories.
LGR2 antag – blocks bursicon-induced cAMP signaling via Drosophila LGR2; HEK293 LGR2, CRE-luciferase, bursicon-stimulated, 4 h; inhibition, % at 9.99 µM; hit rate 0.35% among 380,000; AID 720647;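 active = drop in luminescence signal, shown as inhibition above about 50% in the replicate tests, limit read from the data, passing the limit was not always enough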;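 note: agonist challenge used bursicon conditioned medium at about half maximal strength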
TWEAK-Fn14 inh – inhibitors of TWEAK-Fn14 interaction signaling; TWEAK-stimulated Fn14 reporter cells, luciferase luminescence, 8 h; inhibition, % at 10 µM; hit rate 2% among 360,000; AID 1159606; in the data active = inhibition above about 50%
EWS-Fli inh – blocks EWS/Fli oncoprotein-driven transcription. A673 NR0B1-luciferase reporter, viability-normalised. inhibition, % at 12.6 µM. hit rate 0.67% among 350,000. AID 651661;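 active = mean inhibition of at least 50% after viability correction, with every replicate also passing that limit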;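 note: firefly luciferase signal divided by Alamar Blue viability fluorescence both relative to DMSO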
TROY signal inh – blocks TROY-dependent signaling in reporter cells. Q293 LMP1-TROYcd NF-kB luciferase reporter, 4 h. inhibition, % at 10 µM. hit rate 0.98% among 360,000;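 active = compounds whose plate-normalised and pattern-corrected inhibition of the luciferase reporter signal at the single screening dose is 50% or more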
EBV LMP1 NFkB – Epstein-Barr LMP1 NF-kappaB reporter inhibition | hit rate 0.69% among 350,000 | AID 504558 | LMP1-induced NF-kappaB luciferase reporter cells, luminescence | inhibition, % at 12.5 µM; in the data active = inhibition above about 41%;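 note: 0% = neutral control wells and 100% = reference inhibitor control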
The depositor's hits bear a star; / = not tested or not shown. Rows were chosen to be rich in hits. Some 2.5% of all compounds tested hit in one or more screens of this group.

SMILES	LGR2 antag	TWEAK-Fn14 inh	EWS-Fli inh	TROY signal inh	EBV LMP1 NFkB
Cc1cc2ccccn2c1C(=O)c1ccc(Cl)cc1	/	-11	/	-46	-4
Cc1ccc(S(=O)(=O)Nc2ccc3c(c2)C(=O)N([C@@H](C)CO)C[C@@H](C)[C@H](CN(C)Cc2ccc(C(F)(F)F)cc2)OCCCC[C@@H](C)O3)cc1	24	/	45	/	/
COc1ccc(CCN(/C=C2\Sc3ccccc3C2=O)C(C)=O)cc1OC	/	0	8	56*	/
COC(=O)C(=Cc1ccccc1[N+](=O)[O-])C(=O)OC	4	69*	0	11	-36
COc1ccc(-c2cc(=O)oc3c(C)c(O)c(CN(C)C)cc23)cc1	/	23	/	60*	3
Cc1cc(C)nc(Nc2nc3ccccc3o2)n1	-20	-17	-32	-31	-12
Cc1ccccc1S(=O)(=O)Nc1nc2ccccc2nc1N1CCc2ccccc2C1	-43	21	/	-1	-6
COc1ccc2nc(C)cc(N/N=C/c3ccccc3)c2c1	/	-113	/	-71	-21
N/C(Cc1ccc([N+](=O)[O-])cc1)=N\OC(=O)c1ccc2ccccc2c1	/	-3	/	59*	-18
CN(c1ccccc1)S(=O)(=O)c1ccc(NC(=O)c2nc(S(C)(=O)=O)ncc2Cl)cc1	10	93*	58*	71*	-3
O=C(Nc1ccccc1)N1C[C@@H]2[C@H](c3ccccc31)[C@@H](CO)N2Cc1ccc(F)cc1	6	/	-11	/	/
COc1ccccc1-c1ccc([C@@H]2[C@@H](C#N)N(C(=O)C3CC3)[C@@H]2CO)cc1	-2	/	5	/	/
CCCCCC(=O)NC(=S)Nc1ccc(Br)cc1C	/	1	18	-25	44*
O=Nc1ccc(NO)c2ccccc12	-18	71*	-19	36	-43
O=C(CN1C(=O)C2C3C=CC(C3)C2C1=O)Nc1nc2ccccc2[nH]1 (stereo not given)	4	73*	/	/	1
O=C(C[C@@H]1C=C[C@H](NC(=O)C2CCOCC2)[C@H](CO)O1)NCc1ccccc1Cl	3	/	-4	/	/
Cc1noc(C)c1NC(=O)Nc1ccc2c(c1)C(=O)N([C@H](C)CO)C[C@@H](C)[C@H](CN(C)S(=O)(=O)c1cccs1)O2	33	/	1	/	/
CC(C)C(=O)Nc1ccc(-c2nc3cccnc3o2)cc1	/	60*	/	13	1
COc1ccc(NC(=O)CN(C)CC(=O)Nc2cccc(F)c2)cc1S(=O)(=O)N1CCCCC1	-5	-2	-5	-3	-1
CC=Cc1ccc2n(c1=O)C[C@H]1[C@H](CO)[C@@H](C(=O)N[C@@H](C)c3ccccc3)[C@@H]2N1CC (mixture of isomers)	30	/	-10	/	/
Cc1cc(NC(=O)CSc2nc(-c3ccco3)cc(C(F)(F)F)n2)n(-c2ccccc2)n1	/	10	/	21	5
Cc1ccc(-c2csc3ncnc(Nc4ccc(C(=O)O)cc4)c23)cc1	-18	-7	5	21	7
Cc1ccc[n+](C2=C([O-])c3ccccc3C(=O)C2=O)c1	-10	/	-22	/	/
COc1cccc(CNc2ccc3c(c2)CCC3)c1	/	51*	/	44	-6
COc1ccccc1CNC(=O)C[C@H]1CC[C@@H]2[C@H](COC[C@@H](O)CN2C(=O)Nc2ccc(F)cc2)O1	9	/	-3	/	/
SMILES	LGR2 antag	TWEAK-Fn14 inh	EWS-Fli inh	TROY signal inh	EBV LMP1 NFkB
O=C(Nc1nc2ccccc2s1)c1ccc2sc([C@H]3C[C@H](O)[C@@H](CO)O3)nc2c1	98*	64*	-79	45	/
C[C@@H]1CCCCO[C@@H](CN(C)CC2CC2)[C@@H](C)CN([C@H](C)CO)C(=O)c2cc(NS(C)(=O)=O)ccc2O1	-6	/	/	/	/
CC(=O)Nc1ccc(Nc2nc(-c3sc(C)nc3C)cs2)cc1	-12	12	2	13	16
COc1cc(-c2noc(C)c2C#CCO)cc(OC)c1OC	6	2	0	-4	-1
CC(=O)Nc1cc2ccccc2oc1=O	-5	-18	-9	2	-53
CC(=NNC(=S)N1CCC1)c1ccccn1	39	40	18	-13	50*
O=C(Nc1cccc(Br)c1)c1ccc(Cl)c(S(=O)(=O)N2CCOCC2)c1	13	77*	5	45	6
Cc1[nH]nc(S(=O)CC(=O)O)c1[N+](=O)[O-] (stereo not given)	28	61*	22	88*	-4
Cc1cccc2cc(C#N)c(N3CCOCC3)nc12	/	54*	7	-18	4
COc1ccc(-c2cnc3c(NC(C)=O)cc(-c4cc(F)ccc4OC)cn23)cc1OC	-14	10	54*	18	/
Cc1cc(C)c2nc(C(F)(F)F)c(C#N)c(N)c2c1	/	70*	/	22	40
CC(C)NC(=O)N[C@H]1CC[C@H](CCNC(=O)C2CCOCC2)O[C@H]1CO	-8	/	2	/	/
Cc1c(/C(O)=C2/C(=O)C(=O)N(CCN3CCOCC3)C2c2cccs2)cnn1-c1ccccc1 (stereo not given)	/	53*	/	60*	-5
N#Cc1ccc(Nc2nc(-c3ccc(O)cc3O)cs2)cc1C(F)(F)F	/	86*	/	67*	6
Cc1ccnc(Nc2nc(-c3sc(C)nc3C)cs2)c1	78*	84*	-30	37	-27
O=C(NCCN1C(=O)S/C(=C\c2ccc(Cl)c(Cl)c2)C1=O)c1ccc2c(c1)C(=O)N(Cc1ccncc1)C2=O	12	58*	1	-23	13
O=C(NNC(=S)Nc1cccc(C(F)(F)F)c1)c1cccc(Cl)c1	10	62*	/	36	7
Cc1ccn2cc(-c3cc4ccccc4oc3=O)nc2c1	46	66*	68*	0	25
COc1ccc(NC(=O)N(C)C[C@H]2OCCCC[C@H](C)Oc3ccc(NC(=O)Nc4cccc5ccccc45)cc3C(=O)N([C@H](C)CO)C[C@H]2C)cc1	-5	/	-8	/	/
O=c1c2ccccc2nc(/C=C/c2ccc([N+](=O)[O-])cc2)n1CCCO	7	17	/	-2	-2
O=C(O)C1CCC(CNCc2ccccc2Cl)CC1 (stereo not given)	0	56*	-15	6	8
Cc1csc(NC(=O)c2cc3c(s2)CCC3)n1	/	68*	/	-47	-30
O=C(CN1C(=O)c2ccccc2S1(=O)=O)c1ccc(OC(F)F)cc1	/	98*	/	82*	82*
CCCS(=O)(=O)c1nnnn1-c1cccc(OC)c1	/	69*	/	52*	18
CC1=NN(C(=O)c2c(Br)c(C)nn2C)C(O)(C(F)(F)F)C1 (stereo not given)	/	0	3	-17	-1
C[C@@H]1CN([C@H](C)CO)C(=O)c2cc(NS(=O)(=O)c3cn(C)cn3)ccc2O[C@@H](C)CCCCO[C@@H]1CN(C)S(=O)(=O)c1ccc(F)cc1	12	/	-1	/	/
Oc1[nH]c2ccc(Br)cc2c1N=NC(=S)Nc1ccc(F)cc1	1	63*	44	-3	13
CCNc1nc(NC(C)CC)nc(Oc2ccc(=O)[nH]n2)n1 (stereo not given)	15	87*	-1	-2	9
CO[C@@H]1CN(C)C(=O)c2ccc(NC(=O)Nc3ccccc3F)cc2OC[C@@H](C)N(Cc2ccccc2F)C[C@H]1C	-1	/	-4	/	/
COc1ccc(S(=O)(=O)N2CCCC(C(=O)NCc3ccco3)C2)cc1OC (stereo not given)	5	9	7	4	-2
